The text below walks through data of PubChem BioAssay AID977607 (Broad Institute, 2014).

Hit rate of the full screen: of about 1,500 compounds, about 460 (31%) were called active. About 1% were inconclusive and are not listed. These entries were drawn from the full list. Potency and affinity values are given separately. Unmarked numbers belong to inactive results.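 Rule for the calls: active = curve reaches 40% activation over neutral controls at an AC40 no higher than the top valid tested concentration; inconclusive = no clear call, values can overlap the other calls; inactive = signal moving opposite to the expected increase, and the rest.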

The nature of this experiment: GLuc-reported insulin release enhancers, glucose-stimulated beta cells – cell-based, INS-1E, Gaussia luciferase, luminescence, cherry-pick, set 2, dose response (AID 977607).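 Note: 0% = median of the plate neutral control wells.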 The settings on record: INS-1E GLuc insulin secretion reporter, 2-3 h, hits give high values; at 35 µM, 100% = signal doubled over neutral wells unless noted.
With `Cc1ccc(C)c(OCC(=O)NCC(C)(C)N2CCOCC2)c1`, the max activation was -15.8% [at 0.015 µM, 100% = signal doubled over neutral wells].

Take `Cc1ccc(C)c(OCC(=O)Nc2cc(NC(=O)COc3cc(C)ccc3C)cc(C(=O)O)c2)c1`: the max activation was -27.7%.

`CC(C)Cn1c(Cc2ccccc2)n[nH]c1=S`: the max activation was -12.9% [at 3.8 µM, 100% = signal doubled over neutral wells].

Take `Cc1ccc2nc(N/N=C/c3ccccc3C#N)nc(-c3ccccc3)c2c1`: the max activation is -36.1%.

Consider `COCc1[nH]nc2c1C(c1ccc(C)cc1)NC2=O` (stereo unspecified), for which the max activation is 25.3%.

As for `CCOc1ccc(C(=O)OCC(=O)Nc2cc(C)on2)cc1OCC`, the max activation is 24%.

Consider `COc1ccc(S(=O)(=O)N2CCOCC2)cc1NC(=O)COc1ccccc1`, for which the max activation is -23.5%.

On to `CCOc1ccc(-c2noc(CCC(=O)NC)n2)cc1OCC`, for which the max activation was -18.4% [at 0.005 µM, 100% = signal doubled over neutral wells].

On to `COc1ccc(C(C)=O)cc1Cn1cnc2c(cnn2C)c1=O`, for which the max activation is -12.8% [at 0.015 µM, 100% = signal doubled over neutral wells].

For `Cc1sc2ncn(CC(=O)NCc3ccccc3)c(=O)c2c1C`, the max activation was -22.8% [at 0.015 µM, 100% = signal doubled over neutral wells].

On to `O=C(Cn1cnc2sc(-c3ccccc3)cc2c1=O)NCCc1ccccc1`, for which the max activation was -13.9% [at 11 µM, 100% = signal doubled over neutral wells].

Turning to `CCC(=O)Nc1cc2nn(-c3ccc(OC)cc3)nc2cc1C`, the max activation was -15.9% [at 3.8 µM, 100% = signal doubled over neutral wells].

As to `Cc1cc(-c2ccc(S(=O)(=O)N3CCN(C)CC3)s2)on1`, the max activation was -22.5%.

As to `OC(c1ccc(Cl)cc1)C(CN1CCOCC1)c1ccccc1` (stereo unspecified), the max activation is -24.5%.

In the case of `COC(=O)c1ccc(CNC(=O)CCc2c[nH]c3ccccc23)cc1`, the max activation was -13.7% [at 0.015 µM, 100% = signal doubled over neutral wells].

For the compound `C/C(=N/Oc1nc(C)cc(C)n1)c1ccc(F)cc1`, the max activation was -10.7% [at 3.8 µM, 100% = signal doubled over neutral wells].

For `COc1ccc(-n2c(O)cnc2Nc2nc(C)cc(C)n2)cc1OC`, the max activation is -16.8% [at 0.135 µM, 100% = signal doubled over neutral wells].

Consider `CNc1ccc(-c2ccccc2OC)cn1`, for which the max activation was -9.32% [at 1.2 µM, 100% = signal doubled over neutral wells].

Turning to `CNc1cc(-c2ccc(OC)c(OC)c2)ncn1`, the max activation is -15.3% [at 0.046 µM, 100% = signal doubled over neutral wells].

As to `O=C(NC1CCCC1)c1ccc(Cl)c(S(=O)(=O)N2CCOCC2)c1`, the max activation was 23.2% [at 0.42 µM, 100% = signal doubled over neutral wells].

As for `Cc1ccccc1CSCc1ccc(C(=O)NCCCN2CCOCC2)o1`, the max activation is -12.1% [at 0.046 µM, 100% = signal doubled over neutral wells].

With `CCOc1ccc2oc(=O)cc(CN3CCOCC3)c2c1`, the max activation was 12.7%.

On to `CC(C)CC(=O)Nc1c2c(nn1-c1ccc(F)cc1)CS(=O)(=O)C2`, for which the max activation was -20.4% [at 1.2 µM, 100% = signal doubled over neutral wells].

Regarding `Cc1ccccc1-n1nc2c(c1NC(=O)c1cc3ccccc3oc1=O)CS(=O)(=O)C2`, the max activation was 24.5% [at 3.8 µM, 100% = signal doubled over neutral wells].

`Cc1cc(Cl)ccc1-c1nc(NCc2ccccc2)nc2ccsc12`: the max activation was -22.5% [at 11 µM, 100% = signal doubled over neutral wells].

As to `c1ccc(CNc2nc(Oc3ccncc3)c3sccc3n2)cc1`, the max activation was 13.8% [at 11 µM, 100% = signal doubled over neutral wells].

`C[C@@H]1CN([C@H](C)CO)C(=O)CCCn2cc(nn2)CO[C@H]1CN(C)S(=O)(=O)c1cccs1`: the max activation was -22.5% [at 11 µM, 100% = signal doubled over neutral wells].

Regarding `C[C@@H]1CC2=C(C(=O)OC(C)(C)O2)[C@H](c2ccc(F)cc2)O1`, the max activation was -20.8% [at 0.015 µM, 100% = signal doubled over neutral wells].

With `NC(=O)c1ccsc1NC(=O)COC(=O)CNC(=O)c1ccc(Cl)cc1`, the max activation is -11.2% [at 0.005 µM, 100% = signal doubled over neutral wells].

As to `CC1(C(=O)NCc2ccccc2)CN(S(C)(=O)=O)CC(=O)N1C1CC1` (stereo unspecified), the max activation was -10.6% [at 11 µM, 100% = signal doubled over neutral wells].

For `CCN(CCC(=O)O)c1ccccc1`, the max activation is -16.1% [at 0.135 µM, 100% = signal doubled over neutral wells].

In the case of `O=C(Cn1cc(C(F)(F)F)ccc1=O)NCC1CCCO1` (stereo unspecified), the max activation is -21% [at 0.015 µM, 100% = signal doubled over neutral wells].

As for `CC1=NS(=O)(=O)NC(C)(C)C1`, the max activation is 51.2% [at 0.42 µM, 100% = signal doubled over neutral wells].

For the compound `CCc1ccc(OCC(=O)NC(=S)Nc2ccc(C)cc2C)c(Br)c1`, the max activation was -19.5% [at 0.046 µM, 100% = signal doubled over neutral wells].

On to `COc1ccc(CCNC(=O)COC(=O)c2cncc(Br)c2)cc1OC`, for which the max activation is -19.1%.

Consider `COCCN(CCOC)Cc1cc(=O)oc2cc(OC)c(Cl)cc12`, for which the max activation was 13.5% [at 11 µM, 100% = signal doubled over neutral wells].
